Screening data as filed in PubChem.
DT40 TDP1 CPT: qHTS for Inhibitors of human tyrosyl-DNA phosphodiesterase 1 (TDP1): qHTS in cells in presence of CPT. chicken DT40 Tdp1-/-;hTDP1 cells + 20 nM CPT, ATP luminescence, 48 h. hit rate 12% among 420,000. Potency, µM (titrated, usually from 46.2 µM), hits mostly inhibitors. AID 686979, 2013; further: nearly all actives have a fitted effect of over 55% in size
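Chicken DT40 Tdp1-/- cells stably complemented with human TDP1 were seeded at 400 cells/well in medium containing 20 nM camptothecin, exposed to pin-transferred compounds, and grown at 37 °C for at least 48 hr. Viability was read as ATP luminescence.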
DT40 TDP1 no CPT: qHTS for Inhibitors of human tyrosyl-DNA phosphodiesterase 1 (TDP1): qHTS in cells in absence of CPT | DT40 Tdp1-/- hTDP1 cells, no CPT, ATP luminescence, 48 h | Potency, µM (doses to about 46.2 µM), most hits filed as inhibitors | hit rate 15% among 420,000; further: nearly all actives have a fitted effect of over 55% in size
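Seeded 400 DT40-hTDP1 cells/well (vehicle DMSO, no 20 nM CPT); pinned compounds; ≥48 hr at 37 °C; CellTiter-Glo luminescence as viability measure.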
IL1B secr inh: qHTS for Inhibitors of Inflammasome Signaling: IL-1-beta AlphaLISA Primary Screen; THP-1 LPS/ATP IL-1B secretion, AlphaLISA, 16 h; hits give low values; activity change, % at 57.5 µM; hit rate 4.7% among 360,000; AID 743279, 2014; in the data active means activity change below about -50%; inconclusive means mostly about -30% to -49%
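THP-1 cells pretreated 1 hr with compounds (up to 57.5 uM final), then stimulated with LPS (250 ng/mL final) plus ATP (1.25 mM final); secreted IL-1B measured by AlphaLISA after 16 hr, decreased signal indicating inhibition.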
HT1080-NT tox: qHTS for induction of synthetic lethality in tumor cells producing 2HG: qHTS for the HT-1080-NT fibrosarcoma cell line; Potency, µM (doses to about 46.1 µM), most hits filed as cytotoxic; hit rate 1.6% among 360,000; HT-1080-NT fibrosarcoma viability, CellTiter-Glo ATP luminescence, 48 h;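 further: NT is the 2HG producing partner of a matched IDH1 knockdown line; nearly all actives have a fitted effect of over 55% in size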
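Read-out is CellTiter-Glo luminescence after 10 minutes at room temperature, following 48 hours' compound treatment of HT-1080-NT cells (750 cells/well, RPMI, 5% FBS, 37 degrees C).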
HT1080 IDH1KD tx: qHTS for induction of synthetic lethality in tumor cells producing 2HG: qHTS for the HT-1080-IDH1KD cell line | hit rate 2% among 360,000 | HT-1080 IDH1 knockdown viability, ATP luminescence, 48 h | AID 686971, 2013 | Potency, µM (highest dose often 46.1 µM), hits mostly cytotoxic
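Knockdown cells (IDH1KD HT-1080) received compounds 2 h after plating at 750 cells/well and were kept 48 h at 37 °C in 5% FBS RPMI. A CellTiter-Glo luminescence read gave % activity for curve fitting.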
Of the large screens only hits and unclear results are named; the others gave an inactive call; ! = a repeat was not active. An excerpt weighted towards active compounds, which were near 19% of everything screened. Unless noted, the call rests on the fitted dose curve; in most records, active means well fitted curve in the direction sought with a large enough effect; inconclusive means small, poorly fitted or top-dose-only effect, or another doubt; inactive means no such curve, though single readings can be large; an effect the other way counts as inactive or inconclusive.

Nc1cc2c(cc1Cl)-c1ccc(Cl)cc1C2=O	none
COc1cccc(-c2nc(NCc3cccnc3)c3ccccc3n2)c1	none (no result: IL1B secr inh, HT1080-NT tox, HT1080 IDH1KD tx)
Cc1c(C(=O)N2CCCC2)sc2ncnc(NCCc3ccccn3)c12	none (no result: IL1B secr inh, HT1080-NT tox, HT1080 IDH1KD tx)
CCOC(=O)N1CCN(S(=O)(=O)c2ccc(F)c(C(=O)Nc3ccc(C(C)C)cc3)c2)CC1	DT40 TDP1 CPT 18µM, DT40 TDP1 no CPT 18µM
COCCNC(=O)C(=O)NNC(=O)c1ccccc1OC	none
COC(=O)/C(=N\OCc1ccc(C#N)cc1)c1c(C)nn(C)c1C	none
Cn1c(-c2ccc(C(C)(C)C)cc2)n[nH]c1=S	DT40 TDP1 CPT inconclusive, DT40 TDP1 no CPT inconclusive
O=C(OCc1nnc(-c2ccccc2)o1)C1CCN(C(=O)c2ccc(Cl)cc2)CC1	none
COc1ccc(C2CC2/C(=N/O)c2ccccc2)cc1 (configuration not stated)	DT40 TDP1 CPT 23µM, DT40 TDP1 no CPT 18µM, IL1B secr inh inconclusive
Cc1cccc(N2CCN(C(=O)CCC(=O)N3CC(C)Oc4ccccc43)CC2)c1C (configuration not stated)	DT40 TDP1 CPT 16.4µM, DT40 TDP1 no CPT 13µM
O=c1cc(CSc2nc3ccccc3c(=O)[nH]2)c2ccc(O)cc2o1	none
COc1ccc(N(CC(C)C)S(=O)(=O)c2nnc(NC(=O)c3ccco3)s2)cc1	DT40 TDP1 CPT inconclusive, DT40 TDP1 no CPT 21µM!
CCCS(=O)(=O)NC(=O)C1(C)CCN(C(=O)c2ccccc2OC(F)(F)F)C1 (configuration not stated)	DT40 TDP1 CPT inconclusive
O=C(CCN1C(=O)/C(=C\c2ccccc2)SC1=S)NNC(=O)c1cccnc1	DT40 TDP1 CPT inconclusive, DT40 TDP1 no CPT inconclusive
Clc1ccc(CSc2nnc(-c3ccccn3)n2Cc2ccco2)c(Cl)c1	DT40 TDP1 CPT inconclusive, DT40 TDP1 no CPT 29µM
COc1ccccc1-c1ccc(/C=C2\C=CC(=O)O2)o1	DT40 TDP1 CPT 21µM, DT40 TDP1 no CPT inconclusive, HT1080 IDH1KD tx inconclusive (no result: IL1B secr inh)
CCOc1ccc(C(=O)NCCc2sc(-c3cccc(F)c3)nc2C)cc1OCC	DT40 TDP1 CPT 18µM, DT40 TDP1 no CPT inconclusive (no result: IL1B secr inh, HT1080-NT tox, HT1080 IDH1KD tx)
COC(=O)/C=C1\OC(c2ccccc2)c2ccccc21 (configuration not stated)	DT40 TDP1 CPT inconclusive, DT40 TDP1 no CPT inconclusive
CCCCN(C)CCNC(=O)c1nn(-c2ccc(OC)c(Cl)c2)c(=O)c2c1c1ccccc1n2C	DT40 TDP1 CPT inconclusive, DT40 TDP1 no CPT 18.4µM (no result: IL1B secr inh, HT1080-NT tox, HT1080 IDH1KD tx)
FC(F)(F)c1cccc(Cc2noc(CN3CCCC(OCc4ccccn4)C3)n2)c1 (configuration not stated)	DT40 TDP1 CPT 18µM, DT40 TDP1 no CPT 23µM
COc1ccc2cc(CCC(C)=O)ccc2c1	none
Cc1ccc2nc(NC(=O)C(NS(=O)(=O)c3cccc4nsnc34)C(C)C)sc2c1 (configuration not stated)	DT40 TDP1 CPT 29µM, DT40 TDP1 no CPT inconclusive
COc1ccc(CCC(=O)NC(C)c2ccccc2)cc1OC (configuration not stated)	none
CC(=O)Nc1ccc(S(=O)(=O)N2CCN(c3nc(C)cc(C)n3)CC2)cc1	none
CCOC(=O)C1=CCN(S(=O)(=O)c2ccccc2Cl)C1c1cccc(C)c1 (configuration not stated)	DT40 TDP1 CPT inconclusive, DT40 TDP1 no CPT inconclusive
CCC(C)Sc1ccc([C@@H]2[C@H]3C(=O)N(CC)C(=O)[C@H]3[C@]3(C(=O)OC)CCCCN23)cc1 (some centres not stated)	DT40 TDP1 CPT inconclusive, DT40 TDP1 no CPT 16.4µM
COc1ccc(C(=O)NC(C(=O)NCc2ccccn2)C(C)C)cc1 (configuration not stated)	none
COc1ccc(-c2csc3ncnc(N4CCN(S(=O)(=O)c5cccc(Br)c5)CC4)c23)cc1	DT40 TDP1 CPT 23.1µM, DT40 TDP1 no CPT 9.2µM
O=C(COc1ccc([N+](=O)[O-])cc1)Nc1ccc(N2CCN(C(=O)c3ccco3)CC2)cc1	DT40 TDP1 CPT 9.2µM, DT40 TDP1 no CPT 5.8µM
O=C(Nc1ccccc1)Nc1ccc2ccccc2c1	none
O=C(Nc1cnn(C23CC4CC(CC(C4)C2)C3)c1)c1cc(-c2ccccc2)on1	DT40 TDP1 CPT 23µM, DT40 TDP1 no CPT 21µM, HT1080 IDH1KD tx inconclusive
COC(=O)[C@H](Cc1ccccc1)NC(=O)NCCc1ccc(F)cc1	HT1080-NT tox inconclusive
Cc1ccc(N(C(=O)Cn2nnc(-c3ccc(F)cc3)n2)C(C(=O)NC(C)(C)C)c2ccncc2)cc1 (configuration not stated)	IL1B secr inh -69
COC(=O)Cn1c(=NC(=O)c2cc(-c3cccs3)nc3ccccc23)sc2cc(S(N)(=O)=O)ccc21	DT40 TDP1 CPT inconclusive, DT40 TDP1 no CPT 9.2µM, HT1080 IDH1KD tx inconclusive
COc1ccc(S(=O)(=O)NCC(c2ccc(F)cc2)N2CCOCC2)cc1Br (configuration not stated)	DT40 TDP1 CPT inconclusive, DT40 TDP1 no CPT inconclusive
C=CCN1C(=O)/C(=C2/Sc3ccc(OC)cc3N2C)SC1=Nc1ccccc1	DT40 TDP1 CPT 8.2µM, DT40 TDP1 no CPT inconclusive
COc1ccc(SCCc2ccncc2)cc1	none
CN(C)/C=C1\Cc2ccccc2C1=O	DT40 TDP1 CPT 32.6µM
Cc1ccc(/C=C/c2ccc(N(C)C)cc2)[n+](C)c1	DT40 TDP1 CPT 0.517µM, DT40 TDP1 no CPT 0.411µM, HT1080 IDH1KD tx inconclusive
COc1ccc(-c2ccc(C(=O)Nc3cc(OC)c(OC)c(OC)c3)c3occc23)c(C)c1	DT40 TDP1 CPT 6.51µM, DT40 TDP1 no CPT 23.1µM, HT1080 IDH1KD tx inconclusive
CN(C(=O)Cn1cc(C#N)c2ccccc21)c1ccccc1	none
COc1ccc(C(=O)C2CCCN(C(=O)c3cccnc3OC)C2)c(C)c1 (configuration not stated)	DT40 TDP1 CPT inconclusive, DT40 TDP1 no CPT inconclusive
CC(C)c1nn2c(=O)cc(COC(=O)CNC(=O)c3ccccc3Cl)nc2s1	none (no result: IL1B secr inh, HT1080-NT tox, HT1080 IDH1KD tx)
